FBPA Giardia inh – inhibitors of Giardia lamblia fructose-1,6-bisphosphate aldolase; purified Giardia FBPA; A8B2U2; Potency, µM (titrated, usually from 59.6 µM), for the others: at the top dose activity, negative = inhibition, most hits filed as inhibitors; 0.71% of 290,000 active; further: potency means the concentration at half of the fitted maximal effect; on the % scale 0 is the no-effect control and ±100 the full control effect; nearly all actives have a fitted effect of over 55% in size
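40 nM FBPA preincubated 10 min at RT with compound (up to 57.5 uM final), then substrate plus GAPDH/TPI/NAD/arsenate coupling and diaphorase/resazurin added. Fluorescence read after 20 min at RT, 525/598 nm.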
Cycloheximide cs – counter-screen hit for Shiga toxin inhibitors, cycloheximide. cell reporter, cycloheximide protein synthesis inhibition counterscreen. max response, %. 12% of 300,000 active. AID 2314; in the data active means max response mostly above about 13%, no sharp cut-off; inactive means mostly below about 14%; further: read at 38.3 µM for the half of the compounds with a filed dose; 0% is about no effect
LmPK inh – inhibitors of Leishmania mexicana pyruvate kinase. 0.37% of 290,000 active. AID 1721. Q27686. Potency, µM (series often up to 57.5 µM), for inactives: at the top dose activity change, negative = inhibition, usual class: inhibitors. purified LmPK, Kinase-Glo ATP luminescence, 1 h; further: potency means the concentration at half of the fitted maximal effect; on the % scale 0 is the no-effect control and ±100 the full control effect
Target sequence (Q27686 whole entry, looked up): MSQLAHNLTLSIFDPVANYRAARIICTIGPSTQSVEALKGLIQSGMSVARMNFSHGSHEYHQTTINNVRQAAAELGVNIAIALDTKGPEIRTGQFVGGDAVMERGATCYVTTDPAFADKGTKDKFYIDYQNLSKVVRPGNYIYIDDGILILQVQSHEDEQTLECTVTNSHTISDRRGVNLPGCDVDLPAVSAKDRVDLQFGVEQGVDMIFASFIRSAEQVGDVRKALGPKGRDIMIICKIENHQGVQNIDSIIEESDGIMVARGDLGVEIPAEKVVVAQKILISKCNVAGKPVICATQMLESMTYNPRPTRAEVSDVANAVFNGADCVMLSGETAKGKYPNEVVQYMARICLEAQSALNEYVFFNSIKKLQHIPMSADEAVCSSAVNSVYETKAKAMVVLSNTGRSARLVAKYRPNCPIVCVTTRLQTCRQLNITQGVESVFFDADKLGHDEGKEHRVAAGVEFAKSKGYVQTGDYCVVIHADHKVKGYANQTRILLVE
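Screened at intermediate enzyme activity to detect both inhibitors and activators: LmPK at 0.1 nM, with a 0.5 nM enzyme column as activation reference. PEP 0.5 mM, ADP 0.1 mM; ATP detected by luminescence after 1 h.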
Shiga toxin inh – Shiga toxin inhibition; inhibition, % at 38.7 µM; 9.2% of 290,000 active; Vero cells, Shiga toxin protein synthesis inhibition reporter; in the data active means inhibition mostly above about 28%, no sharp cut-off; inactive means mostly below about 43%; further: 0% is about no effect
NS1 function inh – influenza NS1 inhibition. Potency, µM (doses to about 46.1 µM), without a hit: at the highest dose activity, positive = more growth. 0.4% of 270,000 active; calls by dose curve; further: potency means the concentration at half of the fitted maximal effect; actives are rising curves; nearly all actives have a fitted effect of over 50% in size
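A cell-based growth assay was used: compounds that relieve NS1-induced slow growth of budding yeast raise OD600. Assay medium was yeast nitrogen base with ammonium sulphate and -URA supplement, pH 6.0, with 2% galactose.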
Numbers without * were called inactive; ? = inconclusive; · = no result given; + = active, no number; [ ] = dose if it differs, or a comment. The list is not random: actives were taken first. Their share in the collection is about 14%. Unless noted, the call rests on the fitted dose curve; in most records, active means well fitted curve in the direction sought with a large enough effect; inconclusive means small, poorly fitted or top-dose-only effect, or another doubt; inactive means no such curve, though single readings can be large; an effect the other way counts as inactive or inconclusive.

SMILES | FBPA Giardia inh | Cycloheximide cs | LmPK inh | Shiga toxin inh | NS1 function inh
COc1ccccc1-n1c(/C=C/c2ccccn2)nc2ccccc2c1=O | -2.2% | -0.2 | -0.4% | -6.6 | -3.7%
CCOc1ccccc1C1C2CCCCC2(O)CCN1C(=O)c1cccs1 (stereo not drawn) | 12.0% | 43.8* | -0.7% | 55.4* | 10.3%
CC1CCCCC1Nc1ncnc2sccc12 (stereo not drawn) | -13.3% | -1.5 | -3.2% | -2.5 | -24.3%
O=C(/C=C/c1cccc2ccccc12)c1ccncc1 | 3.1% | 2.0 | -0.1% | -7.4 | -33.9%
CCn1cc(/C=N\NC(=O)c2c[nH]c3ccccc23)c(C)n1 | -0.7% | 42.4 | -2.1% | 73.8* | 15.8%
COc1ccc(C)cc1NC(=O)CN1C(=O)COc2ccc(C)cc21 | 1.9% | -2.2 | -16.2% | -9.1 | 6.4%
Cc1noc(C)c1C(=O)Nc1cccc2ncccc12 | 1.1% | -4.8 | -5.5% | -17.3 | -0.5%
CCOC(=O)CC(=O)CSc1nc2c(cc1C#N)CCCCC2 | -10.1% | 46.1* | -2.2% | 83.6* | 11.0%
Cc1ccc(N2CN=c3s/c(=C\c4cccnc4)c(=O)n3C2)cc1 | -2.7% | 19.7* | 2.7% | 27.5 | -5.3%
Oc1ccccc1C1=Nc2ccccc2N=C(c2ccco2)C1 | -28.8% | 12.6* | -3.1% | 23.6 | -4.5%
O=C(c1ccccc1)c1coc2ccc(O)c(CN3CCOCC3)c12 | 1.5% | 15.8 | 0.2% | 21.7 | 0.0%
Cc1cc(C(=O)Nc2sc3c(c2C#N)CCCCC3)cs1 | -23.1% | 28.8* | -12.9% | 60.0* | -3.2%
O=C(Nc1ccc(Br)c(C(F)(F)F)c1)c1ccc(C(F)(F)F)cc1 | -13.5% | 36.4* | 0.0% | 77.8* | -76.2%
CC(=O)c1ccc(N=Nc2ccc(N(C)C)cc2)cc1 | 9.3% | 40.8* | ? | 97.4* | ·
COc1ccc(C2/C=C\CN(C(=O)C3CCCC3)C(C)C(=O)N2Cc2ccc(F)cc2)cc1 (stereo not drawn) | -1.5% | 4.3 | · | -1.7 | ·
CN(C)CCCN(C(=O)c1sc2ccccc2c1Cl)c1nc2ccc(F)cc2s1 | -0.4% | 37.1* | 0.6% | 78.6* | -0.8%
COc1ccccc1C(=O)NCCc1nc2ccccc2n1C | 9.3% | 7.9 | -3.5% | -2.8 | -8.2%
COC(=O)c1c(NC(=O)C(C)C)sc(C(=O)N2CCOCC2)c1C | 4.6% | -2.5 | -1.3% | -1.9 | 0.9%
CCN(CC)c1ccc(C(=C2C=CC(=[N+](CC)Cc3cccc(S(=O)(=O)[O-])c3)C=C2)c2ccc(N(CC)Cc3cccc(S(=O)(=O)O)c3)cc2)cc1 | ? | -4.3 | · | -12.3 | ·
Cc1ccc(-n2c(SCC(=O)Nc3cccc(S(=O)(=O)NC4=NCCCCC4)c3)nc3ccccc3c2=O)cc1 | -0.4% | -1.8 | 0.5% | -12.8 | 28.5%
COC(=S)N/C(=N\S(=O)(=O)c1ccc(Cl)cc1)c1ccccc1 | ? | -1.7 | -7.4% | -6.8 | 0.0%
CCOC(=O)c1cc2cc3ccccc3cc2[nH]1 | ? | 54.1* | 4.8% | 150.2* | -0.4%
Cc1oc2ccc(OCc3ccccc3Cl)cc2c1C(=O)O | -10.1% | -1.4 | 1.3% | -2.8 | 0.1%
Cc1ccc(-c2ccc(CCC(=O)O)n2NC(=O)c2cccs2)cc1 | ? | 33.9* | -0.2% | 2.3 | ?
COc1cccc(C(=O)C2CCCN(Cc3ccon3)C2)c1 (stereo not drawn) | 0.6% | 7.3 | -2.3% | 0.9 | -1.1%
SMILES | FBPA Giardia inh | Cycloheximide cs | LmPK inh | Shiga toxin inh | NS1 function inh
O=C(CN1CCC(NC(=O)Nc2ccc(F)cc2)CC1)Nc1ccccc1[N+](=O)[O-] | 1.9% | 1.5 | 5.3% | -5.3 | 6.7%
C=CCN1CN(S(=O)(=O)c2cccc(Cl)c2)c2nc3ccccc3nc21 | -17.5% | 19.6* | 2.9% | 15.5 | -16.7%
Cc1noc(C)c1COC(=O)c1cc(C)n(-c2ccccc2)c1C | 4.4% | 50.6* | -1.0% | 37.8* | -56.9%
CCN1CCN(c2cc(C)c3cc(NC(=O)c4cccc(OC)c4)ccc3n2)CC1 | 2.1% | 30.7* | -3.1% | 39.5* | 0.5%
CN(CCc1ccccn1)C(=O)CC1C(=O)NCCN1Cc1cccc(F)c1 (stereo not drawn) | · | -2.4 | -7.6% | -25.5 | 0.0%
CCOc1ccc(-c2ccc(SCC(=O)NCC3CCCO3)nn2)cc1 (stereo not drawn) | -8.1% | 36.8* | 0.4% | 47.1 | ·
O=C(CCc1ccccc1)Nc1nc2c(F)cc(F)cc2s1 | -7.1% | 45.4* | -0.3% | 112.8* | -9.9%
CCc1ccc(OCC(=O)Nc2ncn[nH]2)cc1 | -10.4% | 24.8* | -13.5% | 57.6* | ·
COCCNC(=O)c1ccc2c3n(nc2c1)-c1ccccc1CO3 | 5.2% | 30.2* | ? | 41.4* | -1.8%
C/C(=N\Nc1nc(C)cc(-c2ccccc2)n1)c1ccc(F)cc1 | -10.7% | 7.2 | -0.8% | 10.6 | 2.3%
COc1ccc(NC(=O)C2CCCN(S(=O)(=O)c3ccccc3)C2)c(OC)c1 (stereo not drawn) | -5.5% | 6.1 | 2.6% | -8.8 | -4.9%
O=C(Nc1ncccc1O)c1ccc(OCC2CCCO2)cc1 (stereo not drawn) | · | 35.2* | ? | 51.7* | 5.3%
Brc1ccc(CNCc2cccs2)cc1 | -7.6% | -2.9 | -1.6% | 14.1 | ?
COc1ccc(/C(C)=N/NC(=O)OC(C)(C)C)cc1[N+](=O)[O-] | 0.5% | 22.3* | -4.2% | 78.9* | -7.0%
CN(C)CCN(C(=O)c1ccc2c(c1)CCCC2)c1nc2c(F)cccc2s1 | ? | 56.3* | 8.2% | 62.0 | -10.5%
Cn1cccc1C(=O)N1CCC2(CC1)CN(Cc1cc(C(F)(F)F)cc(C(F)(F)F)c1)C2 | 0.7% | · | · | · | ·
COc1cc(NC(=O)c2cc(C(C)C)on2)c(OC)cc1Cl | -9.2% | 13.4* | 0.0% | 31.8 | -9.4%
COc1cccc(C(=O)NCCC(=O)NCc2cc(=O)n(C)c(=O)n2C)c1 | 1.9% | -6.4 | 4.9% | 10.9 | 16.3%
O=C(Nc1ccccc1Cl)C1Cc2ccccc2O/C1=N\O (stereo not drawn) | -2.7% | 43.8* | -5.8% | 87.3* | -7.2%
CC(O)CNc1nc2sc3c(c2c(=O)n1Cc1ccco1)CCCCC3 (stereo not drawn) | -11.2% | 25.5* | 0.5% | 35.7* | 0.8%
O=C(O)c1ccccc1C(=O)N1CCN(C(=O)c2ccccc2Cl)CC1 | 1.1% | 6.8 | -1.6% | 20.9 | ·
CCOCCCNC(=O)c1ccccc1SC | -1.3% | -0.9 | 0.1% | -16.1 | 0.6%
Brc1ccc(-c2nnc(-c3ccccc3Br)o2)cc1 | 1.1% | 81.6* | -2.9% | 92.5* | 5.8%
c1ccc(-c2noc(C34CC5CC(CC(C5)C3)C4)n2)nc1 | 2.3% | 33.7* | 1.3% | 99.7* | 1.5%
O=C(CC(=O)c1ccccc1O)c1ccc(F)cc1 | -27.9% | 48.9* | 2.2% | 70.2* | -244.1%
SMILES | FBPA Giardia inh | Cycloheximide cs | LmPK inh | Shiga toxin inh | NS1 function inh
CCN(CC)S(=O)(=O)c1ccc(NC(=O)CNC2CCCCC2)cc1 | ? | -3.2 | 0.0% | -12.8 | -0.6%
COCCNC(=S)Nc1ccc2[nH]c(=O)[nH]c2c1 | ? | -2.5 | -2.0% | -6.6 | 0.4%
CC(=O)NC12CC3CC(C1)CC(C(=O)Nc1nc4c(C)cccc4s1)(C3)C2 | · | 6.0 | 1.1% | 12.9 | 18.5%
COc1ccc(Nc2nc(N)nc(SCc3nnc(C)s3)n2)cc1 | 0.2% | 24.8* | -1.5% | 40.0 | -1.7%
COc1cccc(C(=O)Nc2ccc(N(C)C)cc2)c1OC | -25.3% | 39.4* | -27.3% | 124.3* | -4.8%
COC(=O)C1=C(C)NC(=O)/C1=C\c1ccc2c(c1)OCO2 | 4.0% | 34.3* | 0.5% | 14.0 | -5.9%
Cc1cc(OCc2cn3cccnc3n2)ccc1Cl | -5.9% | 71.0* | 0.3% | 64.9* | 10.7%
O=C(Nc1ccc(CN2CCOCC2)cc1)c1cccs1 | 0.4% | 27.1* | -10.8% | 63.8* | -2.5%
Cc1occc1C(=O)N(C)Cc1nc(-c2ccccc2)no1 | 0.4% | 9.4 | -2.9% | 32.0 | -7.2%

Source: PubChem (National Center for Advancing Translational Sciences (NCATS))
